Assay results as given in PubChem BioAssay (NCI).
Compounds without any hit were thinned out: in the full panel of roughly 83,000, 20% have a hit.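 Note: values are percent growth. 100 is the growth of untreated cells, values between 100 and 0 indicate rising inhibition; between -100 and 0 indicates cell death.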 The source made the active and inactive calls.

tested on: EKVX NSCLC; assay: NCI-60 one-dose screen, 48 h (100 = growth as untreated, 0 = no growth, -100 = all killed); settings: 10 µM unless noted
Experimental: Growth inhibition of the EKVX human Non-Small Cell Lung tumor cell line is measured as a screen for anti-cancer activity. Cells are grown in 96 well plates and exposed to the test compound for 48 hours. Compounds are tested at a single concentration, which is 10^-5 M for most compounds. The reported endpoint is percent growth (GI% or GIPRCNT), where numbers from 0 - 100% represent growth inhibition, and numbers from -100% - 0 represent cell death. For example, a value of 40 represents 60% growth inhibition. A value of 0 means no net growth occurred over the course of the experiment. A value of -40 indicates 40% of cells at the beginning of the experiment died by the end of the experiment. A value of -100 means all cells are dead at the end of the experiment.
NCI-60 Human Tumor Cell Lines Screen was performed using the standard one-dose NCI protocol, which is described in more detail at https://dtp.cancer.gov/discovery_development/nci-60/default.htm.
Compounds with GIPRCNT values below 10 were considered active. Activity score was based on GIPRCNT using the following formula: […]
Score is 0 for GIPRCNT values of 100 or above, 50 for GIPRCNT values of 0, and 100 for GIPRCNT values of -100.

| Structure (SMILES) | growth |
| --- | --- |
| COc1ccc(Sc2[nH]c(C(C)=O)c3ccccc23)cc1 | 30.9% (inactive) |
| Cc1cc(O)cc(O)c1N=NC1=NCCS1 | 96.5% (inactive) |
| COc1ccc(Cl)c([N+](=O)[O-])c1 | 103% (inactive) |
| COc1ccc(C2C(c3ccccc3)C(=O)N2c2cc(OC)c(OC)c(OC)c2)cc1I (stereo not given) | 61.9% (inactive) |
| O=c1[nH]nc(-c2ccc(Br)cc2)c2sc(NC(=S)Nc3ccc(Cl)cc3)nc12 | 89.8% (inactive) |
| COc1cc(/C=N/Nc2nc(-c3ccc(F)cc3)c(C#N)c(N3CCOCC3)n2)ccc1O | 90.5% (inactive) |
| COC(=O)c1cc2c3c(cc(O)c2[nH]1)N(C(=O)C1Cc2cc(OC)c(OC)c(OC)c2N1)CC3CCl (stereo not given) | -31.5% (active) |
| COC(=O)CCc1cc(O)c2c(c1)[C@@H](C(=O)OC)[C@H](c1ccc(O)c(O)c1)O2 | 87.7% (inactive) |
| CCCn1c2cc(OCc3cn(-c4ccc(Br)cc4)nn3)ccc2c2ccnc(C)c21 | 82.7% (inactive) |
| CC(=O)Oc1c2c(nc3c1c1ccccc1n3Cc1ccccc1)-c1ccccc1C2 | 80.8% (inactive) |
| COc1ccc2c(c1)Oc1nc(N)c(C#N)c(N)c1C2Sc1ccc(O)cc1 (stereo not given) | 77.7% (inactive) |
| NC(=O)C(O)(c1ccccc1)c1ccccc1 | 100% (inactive) |
| N#CC1(C#N)C2=C(CCCC2)NC(c2c(F)cccc2Cl)C1(C#N)C#N (stereo not given) | 71.1% (inactive) |
| COC(=O)c1oc2c(C(=O)/C=C/c3ccc(OC)cc3)c(OCCCN3CCCCC3)ccc2c1C | 28% (inactive) |
| CCOC(=O)/C(=C/c1c(-c2ccccc2)[nH]c2ccccc12)C(=O)c1ccc(Cl)cc1 | 30.6% (inactive) |
| O=C(Nc1nc(-c2ccccc2Cl)cs1)c1cc(-c2ccc(Br)cc2)nc2ccccc12 | 35.6% (inactive) |
| CCCNc1nc(C)[nH]c(=O)c1S | 120% (inactive) |
| Cc1nc2sc(C(=O)Nc3cccc4ccccc34)c(N)c2cc1C(C)O (stereo not given) | 36.7% (inactive) |
| COc1ccc(C(=O)c2cc(F)c(F)c(OC)c2F)cc1OC(=O)CCl | 73.9% (inactive) |
| CC(=O)OCC1OC(OC2C(COC(C)=O)OC(OCCC[S-])C(OC(C)=O)C2OC(C)=O)C(OC(C)=O)C(OC(C)=O)C1OC(C)=O.[Au+].c1ccc(CN2[CH-]N(Cc3ccccc3)C(c3ccccc3)=C2c2ccccc2)cc1 (stereo not given) | 28.1% (inactive) |

| Structure (SMILES) | growth |
| --- | --- |
| CCCCn1c(=O)c(/C=C/C(=O)/C=C/c2ccc(OC)cc2)cc2cc(Cl)ccc21 | 91% (inactive) |
| COc1ccc(-c2nnc(N3CCN(C(=O)CN4CCN(c5ccccc5)CC4)CC3)nc2-c2ccc(OC)cc2)cc1 | 13% (inactive) |
| CC[C@]12C=CCN3CC[C@@]4(c5cc(NC(=O)CCC(=O)O[C@H]6CC[C@H]7[C@@H]8CC[C@H]9CC(=O)CC[C@]9(C)[C@H]8CC[C@]67C)c(OC)cc5N(C)[C@H]4[C@@](O)(C(=O)OC)[C@@H]1OC(C)=O)[C@@H]32 | 66% (inactive) |
| O=C1C(Cl)=C(NCCCN(CCCNC2=C(Cl)C(=O)c3ccccc3C2=O)C2=C(Cl)C(=O)c3ccccc3C2=O)C(=O)c2ccccc21 | 80% (inactive) |
| COc1ccc(/C=C(/C(=O)N2CCCC2)c2cc(OC)c(OC)c(OC)c2)cc1 | 73.1% (inactive) |
| CC1(C)CC[C@]2(c3nnc(-c4ccncc4)o3)CC[C@]3(C)C(=CC[C@@H]4[C@@]5(C)CCC(=O)C(C)(C)[C@@H]5CC[C@]43C)[C@@H]2C1 | 76.3% (inactive) |
| Cc1nccc2c3ccc(OCc4cn(-c5ccc(Br)cc5)nn4)cc3n(CC(C)C)c12 | 59.5% (inactive) |
| Cc1cc(C)c(NC(=O)c2sc3nc4c(cc3c2N)CCCCCC4)c(C)c1 | 67.8% (inactive) |
| CC1(c2ccccc2Cl)NC(=O)NC1=O (stereo not given) | 105% (inactive) |
| O=C1NC(SCc2ccc(F)cc2)=N/C1=C/c1cccc(OCc2ccc(Cl)cc2)c1 | 66.3% (inactive) |
| CN(C)c1ccc(-c2ccc3[nH]c(=O)nc(-c4ccc(F)cc4)c3c2)cn1 | 55.9% (inactive) |
| N#Cc1c(NC(=O)c2cccs2)[n+]([O-])c2cc(C(F)(F)F)ccc2[n+]1[O-] | 87.1% (inactive) |
| C#CC[C@@H]1C[C@]2(C)[C@H]3CC[C@@H]4[C@H]5[C@H](C(=C)C)CC[C@]5(C(=O)O)CC[C@@]4(C)[C@]3(C)CC[C@H]2C(C)(C)[C@H]1O | 55.4% (inactive) |
| CC(/C=C/c1ccccc1)=N/NC(=O)c1ccncc1 | 107% (inactive) |
| CCCCCCCCCCCCCC1=NCC[N+]1(CCO)Cc1ccccc1 (stereo not given) | -79.5% (active) |
| Cc1cccc(C)c1NC(=O)CN(CC(C)C)CC(O)COc1ccccc1 (stereo not given) | 85.2% (inactive) |
| CC(=O)O[C@@H]1C[C@]2(C)[C@H]3[C@H](O)C[C@@H]4C5=CC(C)(C)CC[C@]5(C)CC[C@@]4(C)[C@]3(C)CC[C@H]2C(C)(C)[C@H]1O | 96.5% (inactive) |
| O=C(Nc1cccc(-c2cccc(F)c2)c1)C1CCN(Cc2cccc3cccnc23)CC1 | 68.4% (inactive) |
| COc1ccc(Cc2nc(C#N)c(N3CCN(c4ccc(F)cc4)CC3)o2)cc1 | 93.2% (inactive) |
| Cc1ccc(CS/C(=C\c2ccc([N+](=O)[O-])cc2)C(=O)c2ccc(F)cc2)cc1 | 64% (inactive) |
